In the supplement of paper PMC12494721:
Structures can show the parent of a compound that is named as a salt.

Experiments:
Settings in all cases: incubation time: 27 h, anaerobic, 37 °C;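 for the amine columns active = adjusted P below 0.05 in both replicates with a change the same way and a mean fold change under 0.8 or over 1.25; inactive = the rest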
Escherichia coli IAI1 [1] = assay: growth (OD595) fold change vs plate DMSO controls (fold change (ratio)); higher = more growth
How it was run: (§1)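 Absorbance at 595 nm was read after shaking the anaerobic mGAM cultures, which had grown in 96-well plates for 27 h at 37 °C. After blank subtraction and background correction against 20 µM compound solutions in water, a calibration factor of 5 gave OD values. Growth is the fold change against the median of the plate's DMSO controls. Values are the mean of 2 biological replicates, with fold changes above 1.5 set to NA.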

[2] = test system: Klebsiella aerogenes DSM 30053; assay: as above
How it was run: as §1

[3] = test system: Ruminococcus gnavus DSM 108212; assay: as above
How it was run: as §1

[4] = test system: Klebsiella aerogenes DSM 30053; assay: fold change of Histamine concentration vs plate DMSO controls (fold change (ratio)); higher = more amine produced, active = hit call of the paper (significant change in both replicates, either direction)
How it was run: (§2)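 Amine values are fold changes relative to DMSO-only wells on the same plate. They derive from 27 h, 37 °C anaerobic mGAM cultures of four gut bacterial strains in 80 µL wells, dosed at 20 µM final, or 50 µM final for sweeteners. Extraction of the whole culture, LC–triple-quadrupole MS in dynamic MRM mode, external calibration curves and within-batch drift correction were used, with 2 biological replicates averaged.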

[5] = test system: Ruminococcus gnavus DSM 108212; assay: fold change of Tryptamine concentration vs plate DMSO controls (fold change (ratio)); higher = more amine produced, active = hit call of the paper (significant change in both replicates, either direction)
How it was run: as §2

Escherichia coli IAI1 [6] = assay: fold change of Putrescine concentration vs plate DMSO controls (fold change (ratio)); higher = more amine produced, active = hit call of the paper (significant change in both replicates, either direction)
How it was run: as §2

[7] = test system: Klebsiella aerogenes DSM 30053; assay: as above
How it was run: as §2

Escherichia coli IAI1 [8] = assay: fold change of Cadaverine concentration vs plate DMSO controls (fold change (ratio)); higher = more amine produced, active = hit call of the paper (significant change in both replicates, either direction)
How it was run: as §2

[9] = test system: Klebsiella aerogenes DSM 30053; assay: as above
How it was run: as §2

[10] = test system: Ruminococcus gnavus DSM 108212; assay: fold change of 2-Phenylethylamine concentration vs plate DMSO controls (fold change (ratio)); higher = more amine produced, active = hit call of the paper (significant change in both replicates, either direction)
How it was run: as §2

[11] = test system: Clostridium sporogenes DSM 1664; assay: growth (OD595) fold change vs plate DMSO controls (fold change (ratio)); higher = more growth
How it was run: as §1

[12] = test system: Clostridium sporogenes DSM 1664; assay: fold change of Tryptamine concentration vs plate DMSO controls (fold change (ratio)); higher = more amine produced, active = hit call of the paper (significant change in both replicates, either direction)
How it was run: as §2

SMILES	growth (Escherichia coli IAI1 [1])	growth [2]	growth [3]	fold change of Histamine concentration [4]	fold change of Tryptamine concentration [5]	fold change of Putrescine concentration (Escherichia coli IAI1 [6])	fold change of Putrescine concentration [7]	fold change of Cadaverine concentration (Escherichia coli IAI1 [8])	fold change of Cadaverine concentration [9]	fold change of 2-Phenylethylamine concentration [10]	growth [11]	fold change of Tryptamine concentration [12]
Clc1ccccc1CN1CCc2sccc2C1 [Ticlopidine hydrochloride] (20 µM)	0.944	0.958	1.18	1.01 (inactive)	0.983 (inactive)	1.01 (inactive)	0.989 (inactive)	0.934 (inactive)	0.98 (inactive)	0.977 (inactive)	–	–
C=C[C@H]1CN2CC[C@H]1C[C@@H]2[C@@H](O)c1ccnc2ccc(OC)cc12 [Quinidine hydrochloride monohydrate] (20 µM)	1.01	0.966	0.981	1.11 (inactive)	0.978 (inactive)	0.986 (inactive)	1.05 (inactive)	0.921 (inactive)	0.987 (inactive)	1 (inactive)	–	–
C[C@H](CS)C(=O)N1CCC[C@H]1C(=O)O [Captopril] (20 µM)	0.976	1	0.851	1.01 (inactive)	1.04 (inactive)	0.963 (inactive)	1 (inactive)	1.01 (inactive)	1 (inactive)	1.04 (inactive)	–	–
CCN1CCN(C(=O)N[C@@H](C(=O)N[C@@H]2C(=O)N3C(C(=O)O)=C(CSc4nnnn4C)CS[C@H]23)c2ccc(O)cc2)C(=O)C1=O [Cefoperazone dihydrate] (20 µM)	0.0154	0.724	0.0225	0.472 (active)	0.0363 (active)	0.451 (inactive)	0.86 (inactive)	1.36 (inactive)	1.13 (inactive)	0.0394 (active)	–	–
CC(C)/N=c1\cc2n(-c3ccc(Cl)cc3)c3ccccc3nc-2cc1Nc1ccc(Cl)cc1 [Clofazimine] (20 µM)	1.03	1.04	–	0.999 (inactive)	0.637 (active)	1.04 (inactive)	1.04 (inactive)	1 (inactive)	1.03 (inactive)	0.727 (active)	0.239	0.0321 (active)
Clc1cc(Cl)c(OCC#CI)cc1Cl [Haloprogin] (20 µM)	0.942	0.967	–	1.01 (inactive)	0.777 (inactive)	1.09 (inactive)	0.953 (inactive)	1.04 (inactive)	0.987 (inactive)	0.861 (inactive)	0.986	0.977 (inactive)
Cc1noc(NS(=O)(=O)c2ccc(N)cc2)c1C [Sulfisoxazole] (20 µM)	1.03	1.02	1.13	1.07 (inactive)	1.01 (inactive)	1.03 (inactive)	1.02 (inactive)	1.04 (inactive)	1.01 (inactive)	1 (inactive)	–	–
CCn1cc(C(=O)O)c(=O)c2cc(F)c(N3CCN(C)CC3)cc21 [Pefloxacin] (20 µM)	0.0501	0.198	1.13	0.127 (active)	0.915 (inactive)	0.793 (inactive)	1.05 (inactive)	0.204 (active)	0.972 (inactive)	0.91 (inactive)	–	–
CC(=O)Nc1ccc(O)cc1 [Acetaminophen] (20 µM)	0.986	0.999	0.921	0.998 (inactive)	–	1.01 (inactive)	1 (inactive)	0.976 (inactive)	0.993 (inactive)	1.12 (inactive)	–	–
OC(c1cc(C(F)(F)F)nc2c(C(F)(F)F)cccc12)C1CCCCN1 (stereo unspecified) [Mefloquine hydrochloride] (20 µM)	0.858	0.808	1	–	–	–	–	–	–	–	0.869	–
Cc1ccc(NC(=O)c2ccc(CN3CCN(C)CC3)cc2)cc1Nc1nccc(-c2cccnc2)n1 [Imatinib] (20 µM)	1.07	1.05	1.17	1.01 (inactive)	1.07 (inactive)	0.954 (inactive)	0.962 (inactive)	0.95 (inactive)	1.04 (inactive)	1.08 (inactive)	–	–
CO[C@@]1(NC(=O)CSCC#N)C(=O)N2C(C(=O)O)=C(CSc3nnnn3C)CS[C@@H]21 [Cefmetazole sodium salt] (20 µM)	0.0115	1.16	–	1.12 (inactive)	0.978 (inactive)	0.284 (active)	1.05 (inactive)	0.941 (inactive)	1.03 (inactive)	1.13 (inactive)	0	0.0521 (active)
CC[C@]12CCCN3CCc4c(n(c5ccccc45)[C@@](O)(C(=O)OC)C1)[C@@H]32 [Vincamine] (20 µM)	1.01	1.05	0.949	1.01 (inactive)	0.973 (inactive)	0.996 (inactive)	1 (inactive)	1.02 (inactive)	0.99 (inactive)	0.942 (inactive)	–	–
COc1c(N2C[C@@H]3CCCN[C@@H]3C2)c(F)cc2c(=O)c(C(=O)O)cn(C3CC3)c12 [Moxifloxacin] (20 µM)	0.0497	0.193	0.00485	0.256 (active)	0.205 (active)	0.828 (inactive)	0.915 (inactive)	0.236 (active)	0.982 (inactive)	0.215 (active)	–	–
Nc1ccn([C@@H]2CS[C@H](CO)O2)c(=O)n1 [Lamivudine] (20 µM)	0.995	0.992	0.831	1.06 (inactive)	1.02 (inactive)	1.02 (inactive)	1.03 (inactive)	1.02 (inactive)	0.99 (inactive)	1.02 (inactive)	–	–
